Binding signal data for 29 sequences are collected here from publication PMC11006913.

Sequence of ALX3 (O95076 139-225 L168Q): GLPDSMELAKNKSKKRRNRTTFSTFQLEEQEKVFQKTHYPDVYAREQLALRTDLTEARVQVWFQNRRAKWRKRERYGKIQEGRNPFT

In the first experiment the target is PROP1 (Homo sapiens, UniProt O75360 56-141, R99H). Briefly: PBM; 200 nM protein, PBS. The conditions noted are these: dsDNA, one strand shown.
Sequence of PROP1 (O75360 56-141 R99H): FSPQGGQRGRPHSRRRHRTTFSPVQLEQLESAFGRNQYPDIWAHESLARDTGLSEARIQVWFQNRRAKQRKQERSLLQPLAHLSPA
CCCGGACG: the binding signal is 6.67 upbm affinity estimate (log intensity, higher = more binding, comparable within an allelic series).
Regarding GCCAGGGC, the binding signal is 6.73 upbm affinity estimate (log intensity, higher = more binding, comparable within an allelic series).

The target in a further experiment is VAX1 (Homo sapiens, UniProt Q5SQQ9 86-172). In words: PBM; 200 nM protein, PBS. The conditions noted are these: dsDNA, one strand shown.
Sequence of VAX1 (Q5SQQ9 86-172): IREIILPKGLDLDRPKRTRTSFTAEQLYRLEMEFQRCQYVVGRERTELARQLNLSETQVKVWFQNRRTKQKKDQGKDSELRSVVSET
For the sequence GGGGTACC, the binding signal was 7.1 upbm affinity estimate (log intensity, higher = more binding, comparable within an allelic series).
Consider CCCCTCGG, for which the binding signal is 7.12 upbm affinity estimate (log intensity, higher = more binding, comparable within an allelic series).
CGAGCGAC: the binding signal is 7.11 upbm affinity estimate (log intensity, higher = more binding, comparable within an allelic series).
In the case of CCGGGAGG, the binding signal was 7.03 upbm affinity estimate (log intensity, higher = more binding, comparable within an allelic series).
As for CACGGGGG, the binding signal was 7.17 upbm affinity estimate (log intensity, higher = more binding, comparable within an allelic series).
In the case of CAAGGCCC, the binding signal was 7.02 upbm affinity estimate (log intensity, higher = more binding, comparable within an allelic series).
The same measure, in the same setting: next, GCCAGGGC: 7.25 upbm affinity estimate (log intensity, higher = more binding, comparable within an allelic series).

The next experiment addresses ALX3 (Homo sapiens, UniProt O95076 139-225, L168Q). In words: PBM; 200 nM protein, PBS. The conditions noted are these: dsDNA, one strand shown.
CGAGCGAC: the binding signal is 7.78 upbm affinity estimate (log intensity, higher = more binding, comparable within an allelic series).
Regarding GACCCAGC, the binding signal was 7.85 upbm affinity estimate (log intensity, higher = more binding, comparable within an allelic series).
In the case of GCCGCAGC, the binding signal is 7.75 upbm affinity estimate (log intensity, higher = more binding, comparable within an allelic series).

The next experiment has as its target T1, SIX6 (Homo sapiens, UniProt O95475 114-200, T165I).
T1 sequence: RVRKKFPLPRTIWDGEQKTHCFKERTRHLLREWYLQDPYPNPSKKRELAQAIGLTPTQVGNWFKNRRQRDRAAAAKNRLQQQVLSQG
In words: PBM; 200 nM protein, PBS. The note with it: dsDNA, one strand shown.
As for GCTTGGCC, the binding signal was 8.91 upbm affinity estimate (log intensity, higher = more binding, comparable within an allelic series).
As to GGCGGAAC, the binding signal is 8.82 upbm affinity estimate (log intensity, higher = more binding, comparable within an allelic series).
As for CAAGGCCC, the binding signal is 8.88 upbm affinity estimate (log intensity, higher = more binding, comparable within an allelic series).
On the same count and under the same terms, in the case of GCGCGCCC it was 8.71 upbm affinity estimate (log intensity, higher = more binding, comparable within an allelic series); in that of ATGATATG, 11.1 upbm affinity estimate (log intensity, higher = more binding, comparable within an allelic series).
In the case of AATGATAC, the binding signal is 11.3 upbm affinity estimate (log intensity, higher = more binding, comparable within an allelic series).

The target of the next experiment is HOXD13 (Homo sapiens, UniProt P35453 263-343, T313A). Briefly: PBM; 200 nM protein, PBS. The note with it: dsDNA, one strand shown.
Sequence of HOXD13 (P35453 263-343 T313A): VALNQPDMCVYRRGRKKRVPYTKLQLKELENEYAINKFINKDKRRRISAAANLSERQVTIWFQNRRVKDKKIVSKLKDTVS
On to AGAGGGGC, for which the binding signal is 9.59 upbm affinity estimate (log intensity, higher = more binding, comparable within an allelic series).
Still for that read-out and setting: in the case of CCCCTCCC it was 9.62 upbm affinity estimate (log intensity, higher = more binding, comparable within an allelic series).
With CCCCCTGC, the binding signal is 9.34 upbm affinity estimate (log intensity, higher = more binding, comparable within an allelic series).

In another experiment the target is HOXB9 (Homo sapiens, UniProt P17482 171-250, R186Q). In words: PBM; 200 nM protein, PBS. The conditions noted are these: dsDNA, one strand shown.
Sequence of HOXB9 (P17482 171-250 R186Q): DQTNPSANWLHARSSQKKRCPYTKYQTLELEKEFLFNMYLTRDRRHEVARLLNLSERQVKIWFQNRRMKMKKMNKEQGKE
As for CCATTAAC, the binding signal is 11.6 upbm affinity estimate (log intensity, higher = more binding, comparable within an allelic series).
With GCCATTAA, the binding signal is 12 upbm affinity estimate (log intensity, higher = more binding, comparable within an allelic series).
For the sequence CGAGCGAC, the binding signal is 8.41 upbm affinity estimate (log intensity, higher = more binding, comparable within an allelic series).
The same measure, in the same setting: next, GACCCAGC: 8.49 upbm affinity estimate (log intensity, higher = more binding, comparable within an allelic series).
For GCCGCAGC, the binding signal is 8.46 upbm affinity estimate (log intensity, higher = more binding, comparable within an allelic series).
CCCGGACG: the binding signal was 8.54 upbm affinity estimate (log intensity, higher = more binding, comparable within an allelic series).
In the case of CACGGGGG, the binding signal is 8.26 upbm affinity estimate (log intensity, higher = more binding, comparable within an allelic series).
With AGAGGGGC, the binding signal is 8.41 upbm affinity estimate (log intensity, higher = more binding, comparable within an allelic series).
Consider CTCCCGAG, for which the binding signal was 8.44 upbm affinity estimate (log intensity, higher = more binding, comparable within an allelic series).
As for GCGCGCCC, the binding signal is 8.61 upbm affinity estimate (log intensity, higher = more binding, comparable within an allelic series).

In another experiment the target is HOXC9 (Homo sapiens, UniProt P31274 178-260, R222W). In words: PBM; 200 nM protein, PBS. The note with it: dsDNA, one strand shown.
Sequence of HOXC9 (P31274 178-260 R222W): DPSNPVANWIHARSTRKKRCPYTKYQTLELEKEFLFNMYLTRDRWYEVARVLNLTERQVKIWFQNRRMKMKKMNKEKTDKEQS
Consider CCATTAAC, for which the binding signal is 11 upbm affinity estimate (log intensity, higher = more binding, comparable within an allelic series).
As for GGGGTACC, the binding signal is 9.69 upbm affinity estimate (log intensity, higher = more binding, comparable within an allelic series).
Same read-out and setting: in the case of GCCATTAA it was 10.9 upbm affinity estimate (log intensity, higher = more binding, comparable within an allelic series); in that of CCCCCTGA, 9.33 upbm affinity estimate (log intensity, higher = more binding, comparable within an allelic series); in that of CCCCATGC, 9.63 upbm affinity estimate (log intensity, higher = more binding, comparable within an allelic series).
Consider CCCCTCGG, for which the binding signal is 9.5 upbm affinity estimate (log intensity, higher = more binding, comparable within an allelic series).
As to CGAGCGAC, the binding signal is 9.73 upbm affinity estimate (log intensity, higher = more binding, comparable within an allelic series).
For the sequence CCGTCCGC, the binding signal is 9.54 upbm affinity estimate (log intensity, higher = more binding, comparable within an allelic series).
Same read-out and setting: next, CCGGGAGG: 9.7 upbm affinity estimate (log intensity, higher = more binding, comparable within an allelic series).
For the sequence GCTTGGCC, the binding signal was 9.69 upbm affinity estimate (log intensity, higher = more binding, comparable within an allelic series).
Regarding CTGGGACC, the binding signal was 9.65 upbm affinity estimate (log intensity, higher = more binding, comparable within an allelic series).
With GGCACCAC, the binding signal is 9.76 upbm affinity estimate (log intensity, higher = more binding, comparable within an allelic series).
In the case of CGGAGGGA, the binding signal is 9.69 upbm affinity estimate (log intensity, higher = more binding, comparable within an allelic series).
Consider CGGGCACG, for which the binding signal was 9.66 upbm affinity estimate (log intensity, higher = more binding, comparable within an allelic series).
With AGTTAATG, the binding signal was 10.8 upbm affinity estimate (log intensity, higher = more binding, comparable within an allelic series).
For CCCCTCCC, the binding signal is 9.53 upbm affinity estimate (log intensity, higher = more binding, comparable within an allelic series).
